Laboratory results: publication PMC7826789 (International Journal of Molecular Sciences, 2021)

system: ULK2; settings: Compound Concentration (nM):1000
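Further: KINOMEscan scanMAX binding as percent activity remaining versus control; lower means stronger binding.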

Row | Structure (SMILES) | Percent Control [%]
1 | COc1cc(N2CCN(C(C)C)CC2)ccc1Nc1nc(Nc2ccc(F)cc2C(=O)NC[C@@H](O)CO)c2cc[nH]c2n1 [GSK1392956A] | 77
2 | Nc1ncnc2occ(-c3ccc(NC(=O)Nc4cc(C(F)(F)F)ccc4F)cc3)c12 [GW770249X] | 93
3 | NS(=O)(=O)c1ccc(N/N=C2\C(=O)Nc3ccc(C(=O)NCc4ccncc4)cc32)cc1 [GW300657X] | 26
4 | COc1cccc(-c2c[nH]c3c(N/N=C/c4ccncc4)ncnc23)c1 [GW814408X] | 91
5 | COc1ccc2c(-c3ccnc(Nc4cccc(OC(F)(F)F)c4)n3)cnn2n1 [GW810372X] | 100
6 | CCS(=O)(=O)c1ccc(OC)c(Nc2ncc(-c3cccc(OC)c3)o2)c1 [GW580509X] | 80
7 | Cl.O=C(Nc1ccc(Oc2ccc3[nH]c(NC(=O)c4ccco4)nc3c2)cc1)Nc1cc(C(F)(F)F)ccc1F [GW683134A] | 89
8 | CCn1c(-c2nonc2N)nc2c(C#CC(C)(C)O)nc(OCCNC)cc21.Cl [GSK949675] | 100
9 | COc1cccc(-n2ncc3c(N/N=C/c4ccncc4)ncnc32)c1 [GW784752X] | 69
10 | COc1ccccc1-c1cc(/C=C2\C(=O)Nc3ncc(Br)cc32)cc(Br)c1O [GW442130X] | 100
11 | Cl.O=C(O[C@H]1CN[C@H](C#Cc2cc3ncnc(Nc4ccc5c(cnn5Cc5ccccc5)c4)c3s2)C1)N1CCOCC1 [GSK200398A] | 86
12 | COc1cc2ncn(-c3cc(O[C@H](C)c4ccccc4Cl)c(C(N)=O)s3)c2cc1OC [GSK237701A] | 75
13 | Cl.O=C(Nc1ccc(Oc2ccc3[nH]c(NC(=O)c4ccccc4)nc3c2)cc1)Nc1cc(C(F)(F)F)ccc1F [GW709042A] | 100
14 | NS(=O)(=O)c1ccc(N/N=C2\C(=O)Nc3ccc(C(=O)NCCc4c[nH]cn4)cc32)cc1 [GW300660X] | 37
15 | CN1CCN(C(=O)c2ccc(NC(=O)Nc3ccc(N(C)c4ccnc(Nc5ccc(CS(C)(=O)=O)cc5)n4)cc3)cc2)CC1.Cl [GW830263A] | 78
16 | CN(C)CCNC(=O)Nc1ccc(N(C)c2ccnc(Nc3ccc(CS(C)(=O)=O)cc3)n2)cc1.Cl [GW830900A] | 97

Row | Structure (SMILES) | Percent Control [%]
17 | COc1cc(C)c(N(C)C(=O)CN(C)C)cc1Nc1nc(Nc2cccc(F)c2C(N)=O)c2cc[nH]c2n1 [GSK2219385] | 80
18 | CCS(=O)(=O)c1ccc(OC)c(Nc2ncc(-c3cccc(F)c3)o2)c1 [GW621970X] | 95
19 | Cc1cc(O)cc(C)c1/C=C/c1cncc(C(N)=O)c1 [GW435821X] | 97
20 | COc1ccc(COc2ccc(Cc3cnc(N)nc3N)cc2OC)cc1 [GW632580X] | 90
21 | COc1cc(/C=N/Nc2ncnc3[nH]ncc23)ccc1O [GW578748X] | 43
22 | NS(=O)(=O)c1ccc(N/N=C2\C(=O)Nc3ccc(Cl)cc32)cc1 [GW280670X] | 100
23 | CN(C)c1cc2c(Nc3ccc4c(cnn4Cc4ccccc4)c3)ncnc2cn1 [GW282974X] | 85
24 | COc1cc(C=NNc2ncnc3c2cnn3-c2ccccc2)ccc1O [GW513184X] | 100
25 | CC(C)COC(=O)c1ccc2c(c1)/C(=C/Nc1ccc(S(N)(=O)=O)cc1)C(=O)N2 [GW416981X] | 0.3
26 | C[C@@H](Oc1cc(-n2cnc3ccc(OC4CCN(C)CC4)cc32)sc1C(N)=O)c1ccccc1Cl [GSK579289A] | 44
27 | COC(=O)Nc1nc2ccc(Oc3ccc(NC(=O)Nc4cc(C(F)(F)F)ccc4F)cc3)cc2s1.Cl [GW693917A] | 84
28 | O=C1Nc2ccc(C(=O)c3ccco3)cc2C1=Cc1cc(Cl)c(O)c(Cl)c1 [GW406108X] | 71
29 | Cl.O=S1CCN(Cc2ccc(-c3ccc4ncnc(Nc5ccc(OCc6ccccc6)c(F)c5)c4c3)o2)CC1 [GW576924A] | 100
30 | CC1=C(C(=O)Nc2ccc3[nH]ncc3c2)C(c2ccc(Cl)c(Cl)c2)CC(=O)N1 (centres unmarked) [GSK299115A] | 72
31 | O=C(Nc1n[nH]c2nc(-c3ccc(O)cc3)c(Br)cc12)C1CC1 [SB-725317] | 100
32 | COc1ccc2cc(-c3c(-c4ccncc4)nc(-c4ccc(S(C)(=O)=O)cc4C)n3C)ccc2c1 [SB-633825] | 88
